Results reported in PubChem BioAssay.
Results filed as inconclusive are left out. Active and inactive are the calls of the source.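 The calls were made as follows, unless noted: active = differentiation response of at least 50%, scaled between solvent and reference control, from cells with both markers; inactive = the rest.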

Tests used:
[1] = yeast TOR pathway RPL19A-GFP modulators, primary screen, cell-based, S. cerevisiae, multiplex flow cytometry (AID 1862; in the data active = percent of DMSO control GFP below about 86%;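 also: lower values mimic rapamycin by blocking the RPL19A rise seen in DMSO cells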); details: S. cerevisiae RPL19A-GFP strain, flow cytometry fluorescence, 3 h; at 10 µM; stronger effect = lower value
[2] = modulators of MEP2-GFP levels in yeast, primary screen, S. cerevisiae, multiplex flow cytometry (AID 1867;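 active = GFP response, as percent of the DMSO control, above the screen-wide mean plus 3 SD, about 139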;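 also: median GFP channel fluorescence of barcode-gated MEP2-GFP cells measured by flow cytometry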); details: S. cerevisiae MEP2-GFP strain, 3 h, at 10 µM, stronger effect = higher value, 100% means same as DMSO wells
[3] = modulators of CIT2-GFP expression in yeast, primary screen, S. cerevisiae, GFP fusion, multiplex flow cytometry (AID 1870;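 active = percent response above a set limit, the screen-wide mean plus 3 SD, cut at about 130% in these data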;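 also: barcoded CIT2-GFP strain pooled with four other GFP strains with rapamycin as positive control; median GFP fluorescence per well over plate mean of DMSO wells so 100% = DMSO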); details: 3 h, at 10 µM, stronger effect = higher value
[4] = modulators of LAP4-GFP expression in yeast, primary screen, S. cerevisiae, multiplex flow cytometry (AID 1873;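 active = GFP signal, as percent of the solvent control, above the screen mean plus 3 SD, about 149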); details: 3 h, at 10 µM, stronger effect = higher value
[5] = modulators of AGP1-GFP expression in yeast TOR pathway, primary screen, cell-based, multiplex flow cytometry, S. cerevisiae (AID 1887;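 active = GFP signal above the screen-wide mean plus 3 SD, that is over about 124.5% of the solvent control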;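 also: AGP1-GFP fusion strain of S. cerevisiae within a five-strain barcoded multiplex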); details: 3 h, at 10 µM, stronger effect = higher value
[6] = inhibitors of CD8+ T cell-vesicle binding, pilot screen, LFA-1/ICAM-1 modulator project, MLPCN validation set, flow cytometry (AID 2523;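 active = response below a set limit, under 55% cells CD8-positive and vesicle-bound, and CD8 cells' 90th-percentile brightness under 279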;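 as to vesicle binding response: mean PE anti-B7-1 fluorescence of CD8+ cells relative to row control; 100% = QL9-loaded vesicles with DMSO vehicle in the same plate row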); details: 2C mouse CD8+ T cells, at 7 µM, stronger effect = lower value; double positive events: measured here: CD8+/vesicle+ event percentage
[7] = target: Integrin beta-1 (Homo sapiens) + Integrin alpha-4 (Homo sapiens) (UniProt P13612+P05556); experiment: inhibition of HUTS-21 binding to VLA-4, pilot screen, VLA-4 allosteric modulator project, U937 cells, HUTS-21 mAb, flow cytometry, validation set (AID 2674;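 active = inhibition above 50%, about 3 SD of the validation set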;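 also: antibody binding induced by the VLA-4 ligand LDV present at three times its Kd; 0% = LDV ligand with antibody and no compound and 100% = antibody without LDV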); details: HUTS-21 LIBS mAb binding, at 6.7 µM, stronger effect = higher value, binding induced by LDV ligand
Sequence of Integrin beta-1 (Homo sapiens) + Integrin alpha-4 (Homo sapiens) (P05556 whole entry, looked up): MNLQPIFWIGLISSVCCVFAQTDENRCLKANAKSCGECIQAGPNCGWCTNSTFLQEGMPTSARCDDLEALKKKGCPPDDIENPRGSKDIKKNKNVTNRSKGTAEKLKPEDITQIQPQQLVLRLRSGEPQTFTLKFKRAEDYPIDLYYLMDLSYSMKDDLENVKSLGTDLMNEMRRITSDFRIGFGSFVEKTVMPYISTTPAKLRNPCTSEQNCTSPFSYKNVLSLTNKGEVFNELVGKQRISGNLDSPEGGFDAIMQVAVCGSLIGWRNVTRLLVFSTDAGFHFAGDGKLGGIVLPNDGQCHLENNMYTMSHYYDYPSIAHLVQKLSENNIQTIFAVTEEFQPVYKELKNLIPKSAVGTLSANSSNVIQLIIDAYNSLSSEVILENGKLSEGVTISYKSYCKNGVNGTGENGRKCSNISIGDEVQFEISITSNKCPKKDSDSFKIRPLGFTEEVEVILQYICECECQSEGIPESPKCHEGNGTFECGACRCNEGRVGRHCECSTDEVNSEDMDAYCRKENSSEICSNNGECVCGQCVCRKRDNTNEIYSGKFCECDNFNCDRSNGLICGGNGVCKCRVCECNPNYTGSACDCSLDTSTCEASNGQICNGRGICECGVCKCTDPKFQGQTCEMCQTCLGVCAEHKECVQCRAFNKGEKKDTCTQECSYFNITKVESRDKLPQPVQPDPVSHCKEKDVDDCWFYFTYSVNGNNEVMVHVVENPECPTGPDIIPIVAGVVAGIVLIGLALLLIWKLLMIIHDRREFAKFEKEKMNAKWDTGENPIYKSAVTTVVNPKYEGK
Sequence of Integrin beta-1 (Homo sapiens) + Integrin alpha-4 (Homo sapiens) (P13612 whole entry, looked up): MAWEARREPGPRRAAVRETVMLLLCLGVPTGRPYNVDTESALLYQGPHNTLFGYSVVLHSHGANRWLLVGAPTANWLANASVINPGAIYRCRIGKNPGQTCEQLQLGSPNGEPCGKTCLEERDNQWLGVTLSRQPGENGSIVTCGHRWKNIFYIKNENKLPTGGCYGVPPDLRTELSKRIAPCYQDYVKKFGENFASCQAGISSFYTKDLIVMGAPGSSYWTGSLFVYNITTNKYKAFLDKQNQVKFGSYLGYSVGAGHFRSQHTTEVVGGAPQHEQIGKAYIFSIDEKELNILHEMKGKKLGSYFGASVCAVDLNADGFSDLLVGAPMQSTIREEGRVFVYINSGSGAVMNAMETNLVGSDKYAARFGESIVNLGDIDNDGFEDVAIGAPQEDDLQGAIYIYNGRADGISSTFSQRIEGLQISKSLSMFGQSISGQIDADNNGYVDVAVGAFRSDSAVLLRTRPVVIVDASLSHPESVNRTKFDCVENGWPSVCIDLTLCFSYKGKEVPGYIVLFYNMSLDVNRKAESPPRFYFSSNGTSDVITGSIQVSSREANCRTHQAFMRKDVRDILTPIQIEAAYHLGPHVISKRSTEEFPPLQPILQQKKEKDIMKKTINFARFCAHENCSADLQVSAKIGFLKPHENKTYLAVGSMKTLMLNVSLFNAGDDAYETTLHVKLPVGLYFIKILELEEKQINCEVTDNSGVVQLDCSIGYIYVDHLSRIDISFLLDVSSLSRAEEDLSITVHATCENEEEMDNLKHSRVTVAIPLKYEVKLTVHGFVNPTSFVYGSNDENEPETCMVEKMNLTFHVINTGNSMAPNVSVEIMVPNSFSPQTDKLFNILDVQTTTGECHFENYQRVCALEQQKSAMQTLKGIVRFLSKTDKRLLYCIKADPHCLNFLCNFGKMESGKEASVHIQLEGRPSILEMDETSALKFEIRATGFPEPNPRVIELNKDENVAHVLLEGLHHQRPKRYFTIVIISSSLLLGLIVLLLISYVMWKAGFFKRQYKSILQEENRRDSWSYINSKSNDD

[8] = superoxide lowering in aged yeast cells, pilot screen, validation compound set (AID 2706;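 active = superoxide response below 65% of plate, a cut near 3 SD across the whole screen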;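 also: yeast exposed to compound for one week at 30 degrees C before staining; 100% = mean of all compound wells on the same plate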); details: S. cerevisiae aging, superoxide DHE fluorescence; at 10 µM; stronger effect = lower value
[9] = target: Beta-adrenergic receptor kinase 1 (Homo sapiens) (UniProt P25098); experiment: GRK2 binders displacing RNA aptamer, biochemical, validation, human GRK2, bead flow cytometry (AID 488806;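 active = aptamer binding inhibition above 30%, about 3 SD of noise from non-fluorescent compounds; inactive = inhibition at or below 30%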); details: bead-bound GRK2, FAM-aptamer displacement, at 10 µM, stronger effect = higher value
Sequence of Beta-adrenergic receptor kinase 1 (Homo sapiens) (P25098 whole entry, looked up): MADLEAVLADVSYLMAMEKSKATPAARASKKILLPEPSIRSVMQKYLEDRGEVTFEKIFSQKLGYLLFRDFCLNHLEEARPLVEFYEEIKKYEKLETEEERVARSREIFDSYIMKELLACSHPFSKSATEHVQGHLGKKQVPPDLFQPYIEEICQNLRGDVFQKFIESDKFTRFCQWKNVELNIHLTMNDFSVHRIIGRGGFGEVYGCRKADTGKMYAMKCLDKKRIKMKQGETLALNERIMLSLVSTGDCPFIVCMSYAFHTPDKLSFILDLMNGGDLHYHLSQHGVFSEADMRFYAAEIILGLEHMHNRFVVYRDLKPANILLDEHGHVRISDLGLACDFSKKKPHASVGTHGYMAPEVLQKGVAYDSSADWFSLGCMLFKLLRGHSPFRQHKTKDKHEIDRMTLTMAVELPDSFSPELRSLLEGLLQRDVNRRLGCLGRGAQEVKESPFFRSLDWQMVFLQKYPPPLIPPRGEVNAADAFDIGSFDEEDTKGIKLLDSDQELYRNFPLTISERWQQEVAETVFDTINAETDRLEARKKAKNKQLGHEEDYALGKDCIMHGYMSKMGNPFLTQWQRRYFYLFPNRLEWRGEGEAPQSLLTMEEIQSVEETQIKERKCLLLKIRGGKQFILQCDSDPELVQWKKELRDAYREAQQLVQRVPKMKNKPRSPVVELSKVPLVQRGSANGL

[10] = target: Beta-2 adrenergic receptor (Homo sapiens) (UniProt P07550); experiment: beta2AR agonists driving receptor internalization, pilot screen, cell-based, FAP fluorogen, flow cytometry, validation set (AID 504459;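 active = percent response above 42, roughly 3 SD of non-fluorescent test compounds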;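 also: agonist-driven loss of surface beta2AR via internalization measured by FAP dye flow cytometry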); details: Am2.2-beta2AR cells, FAP surface receptor flow cytometry; at 10 µM; stronger effect = higher value
Sequence of Beta-2 adrenergic receptor (Homo sapiens) (P07550 whole entry, looked up): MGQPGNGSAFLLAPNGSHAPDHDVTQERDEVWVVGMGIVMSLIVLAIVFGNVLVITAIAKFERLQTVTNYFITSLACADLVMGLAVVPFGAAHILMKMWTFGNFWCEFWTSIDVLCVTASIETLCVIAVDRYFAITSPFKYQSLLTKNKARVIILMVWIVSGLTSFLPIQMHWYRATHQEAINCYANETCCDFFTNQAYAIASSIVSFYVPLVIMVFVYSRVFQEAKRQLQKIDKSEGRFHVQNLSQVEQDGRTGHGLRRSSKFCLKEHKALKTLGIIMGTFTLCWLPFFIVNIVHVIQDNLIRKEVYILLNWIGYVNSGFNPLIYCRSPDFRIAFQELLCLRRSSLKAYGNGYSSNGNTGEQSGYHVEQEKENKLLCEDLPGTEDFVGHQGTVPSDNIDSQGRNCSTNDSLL

[11] = target: AP-2 complex subunit beta (Homo sapiens) (UniProt P63010); experiment: inhibitors of arrestin peptide binding to AP2, pilot screen, biochemical, validation set, GST-AP2 beads, flow cytometry (AID 504541;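 active = inhibition above 54%, about 3 SD of non-fluorescent compounds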;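 also: AP2 carries R879A mutation and is captured from E. coli lysate; bead-bound FITC arrestin peptide fluorescence measuring arrestin peptide binding to AP2; 0% = DMSO wells and 100% = excess unlabeled arrestin peptide control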); details: FITC arrestin peptide, at 10 µM, stronger effect = higher value, AP2 beta2 appendage fragment, R879A mutant
Sequence of AP-2 complex subunit beta (Homo sapiens) (P63010 whole entry, looked up, the tested form may be a part, one chain of several): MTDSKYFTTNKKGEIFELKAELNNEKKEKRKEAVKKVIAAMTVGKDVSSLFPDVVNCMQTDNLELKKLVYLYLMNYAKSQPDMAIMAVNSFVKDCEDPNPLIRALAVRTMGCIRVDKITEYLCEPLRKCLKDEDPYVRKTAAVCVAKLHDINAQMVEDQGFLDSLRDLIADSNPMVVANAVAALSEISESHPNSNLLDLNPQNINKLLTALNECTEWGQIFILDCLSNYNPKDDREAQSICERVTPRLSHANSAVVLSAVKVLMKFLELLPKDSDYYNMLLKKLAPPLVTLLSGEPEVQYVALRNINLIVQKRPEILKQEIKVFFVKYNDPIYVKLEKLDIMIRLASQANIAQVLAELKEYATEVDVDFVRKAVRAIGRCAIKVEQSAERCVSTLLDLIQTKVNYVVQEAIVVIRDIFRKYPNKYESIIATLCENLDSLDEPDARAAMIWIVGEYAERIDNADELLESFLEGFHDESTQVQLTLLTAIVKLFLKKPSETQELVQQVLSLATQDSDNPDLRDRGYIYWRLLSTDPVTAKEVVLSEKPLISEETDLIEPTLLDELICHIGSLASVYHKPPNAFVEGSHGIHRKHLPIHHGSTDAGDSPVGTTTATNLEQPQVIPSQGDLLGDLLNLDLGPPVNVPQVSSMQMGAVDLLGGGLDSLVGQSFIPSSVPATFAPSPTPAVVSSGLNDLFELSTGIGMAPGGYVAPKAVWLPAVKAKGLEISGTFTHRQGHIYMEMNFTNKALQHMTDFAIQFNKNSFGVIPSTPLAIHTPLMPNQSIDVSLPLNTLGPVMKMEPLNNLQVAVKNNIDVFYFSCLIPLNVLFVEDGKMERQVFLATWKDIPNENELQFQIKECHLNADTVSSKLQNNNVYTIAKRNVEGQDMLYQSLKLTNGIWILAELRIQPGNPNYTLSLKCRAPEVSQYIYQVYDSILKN

[12] = yeast V-ATPase proton transport modulators, S. cerevisiae, pHLuorin, HTS validation (AID 504600; in the data active = response above about 15%;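 also: plate controls were DMSO for no effect and reference compound for full effect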); details: S. cerevisiae pHLuorin cytosolic pH, at 10 µM, stronger effect = higher value
[13] = tested on: anti-desmoglein-3 scFv antibody binding to human DSG3; experiment: inhibitors of anti-DSG3 scFv binding to DSG3, pilot screen, biochemical, validation compound set, bead-based, flow cytometry (AID 588368;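 active = binding below the plate cutoff, the plate median minus 3 SD, with a reading above zero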;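 also: signal is the median channel fluorescence of bead-bound GFP antibody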); details: Protein G beads, DSG3-Fc, scFv-GFP binding, at 10 µM, stronger effect = lower value
[14] = inhibitors of fungal efflux pumps CDR1, CDR2, MDR1, pilot screen, validation compound set, multiplex, phenotypic (AID 588506;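 active = efflux inhibition above 0.42, the validation set average plus 4 SD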;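 also: Nile Red retained in cells so higher fluorescence means more efflux inhibition; 0 = negative control wells and 1 = enniatin B 25 µM full block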); details: S. cerevisiae pump-expressing triplex, Nile Red efflux flow cytometry; at 10 µM; stronger effect = higher value; the pumps come from Candida albicans
[15] = target: ATP-binding cassette sub-family B member 6 (Homo sapiens) (UniProt Q9NP58); experiment: ABCB6 transporter inhibitors, pilot screen, K562-ABCB6 cells, flow cytometry, validation set (AID 588550;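 active = inhibition above the screen-wide mean plus 3 SD, about 51%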;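 also: 0% = DMSO wells and 100% = benzethonium chloride 70 µM positive control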); details: K562-ABCB6 porphyrin accumulation, 1 h, at 10 µM, stronger effect = higher value
Sequence of ATP-binding cassette sub-family B member 6 (Homo sapiens) (Q9NP58 whole entry, looked up): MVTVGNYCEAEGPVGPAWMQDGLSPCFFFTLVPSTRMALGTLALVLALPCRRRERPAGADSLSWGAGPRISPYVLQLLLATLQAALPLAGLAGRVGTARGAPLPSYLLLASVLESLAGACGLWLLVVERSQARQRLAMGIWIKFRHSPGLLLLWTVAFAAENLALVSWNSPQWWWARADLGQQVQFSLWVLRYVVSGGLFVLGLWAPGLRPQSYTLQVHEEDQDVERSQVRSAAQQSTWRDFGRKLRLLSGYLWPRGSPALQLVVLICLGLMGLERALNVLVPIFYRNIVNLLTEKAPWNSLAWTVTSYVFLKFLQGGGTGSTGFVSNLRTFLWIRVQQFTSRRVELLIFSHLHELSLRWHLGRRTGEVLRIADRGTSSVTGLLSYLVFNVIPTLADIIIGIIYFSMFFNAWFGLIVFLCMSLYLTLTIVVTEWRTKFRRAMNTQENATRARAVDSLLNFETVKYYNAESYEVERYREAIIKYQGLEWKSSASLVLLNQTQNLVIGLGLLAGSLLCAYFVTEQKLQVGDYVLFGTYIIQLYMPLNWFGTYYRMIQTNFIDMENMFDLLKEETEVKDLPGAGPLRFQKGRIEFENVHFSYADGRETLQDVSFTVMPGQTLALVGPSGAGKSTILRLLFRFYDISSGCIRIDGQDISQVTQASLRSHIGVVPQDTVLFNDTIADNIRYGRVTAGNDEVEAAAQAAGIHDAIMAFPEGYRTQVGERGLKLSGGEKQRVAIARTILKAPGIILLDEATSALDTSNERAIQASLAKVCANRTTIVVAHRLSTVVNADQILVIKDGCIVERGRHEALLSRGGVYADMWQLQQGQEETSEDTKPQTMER

[16] = promoters of myeloid differentiation in arrested cells, primary screen, cell-based, GFP/MAC1 double positive, flow cytometry, validation set (AID 588685); details: ER-HoxA9 marrow cells, stronger effect = higher value, normalized: vehicle 0, fulvestrant 100;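 also: compound exposure lasts four days before antibody staining and flow analysis; 0% = DMSO wells and 100% = 5 µM fulvestrant positive control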

Compound: COC(=O)c1cc(COc2ccc3ccc(=O)oc3c2)c(C)o1
- percent of DMSO control GFP [1]: 105% (inactive)
- GFP response vs DMSO [2]: 104% (inactive)
- percent response of DMSO control [3]: 101% (inactive)
- GFP response vs DMSO [4]: 109% (inactive)
- GFP response, % of DMSO [5]: 92.4% (inactive)
- double positive events [6]: 59.9%
- vesicle binding response [6]: 120% (inactive)
- inhibition [7]: -15.8% (inactive)
- superoxide response (% of plate) [8]: 108% (inactive)
- aptamer binding inhibition [9]: 1% (inactive)
- response [10]: 7.33% (inactive)
- inhibition [11]: -2.54% (inactive)
- response [12]: -7.29% (inactive)
- binding (% of control) [13]: 102% (inactive)
- efflux inhibition (fraction of control) [14]: 0.29 (inactive)
- inhibition [15]: 12% (inactive)
- differentiation response [16]: -7.5% (inactive)

Compound: c1cc(-c2ccncc2)ccn1
- percent of DMSO control GFP [1]: 99.7% (inactive)
- GFP response vs DMSO [2]: 95.2% (inactive)
- percent response of DMSO control [3]: 106% (inactive)
- GFP response vs DMSO [4]: 108% (inactive)
- GFP response, % of DMSO [5]: 105% (inactive)
- double positive events [6]: 58.3%
- vesicle binding response [6]: 239% (inactive)
- inhibition [7]: 0.94% (inactive)
- superoxide response (% of plate) [8]: 117% (inactive)
- aptamer binding inhibition [9]: 4% (inactive)
- response [10]: 8.34% (inactive)
- inhibition [11]: 23.8% (inactive)
- response [12]: -5.09% (inactive)
- binding (% of control) [13]: 101% (inactive)
- efflux inhibition (fraction of control) [14]: -0.28 (inactive)
- inhibition [15]: 4% (inactive)
- differentiation response [16]: 79.2% (active)

Compound: O=C(O)CP(=O)(O)O
- percent of DMSO control GFP [1]: 97.2% (inactive)
- GFP response vs DMSO [2]: 105% (inactive)
- percent response of DMSO control [3]: 93.4% (inactive)
- GFP response vs DMSO [4]: 105% (inactive)
- GFP response, % of DMSO [5]: 96.8% (inactive)
- double positive events [6]: 66.7%
- vesicle binding response [6]: 206% (inactive)
- inhibition [7]: 11% (inactive)
- superoxide response (% of plate) [8]: 99% (inactive)
- aptamer binding inhibition [9]: 6% (inactive)
- response [10]: 6.2% (inactive)
- inhibition [11]: 3.17% (inactive)
- response [12]: -1.85% (inactive)
- binding (% of control) [13]: 105% (inactive)
- efflux inhibition (fraction of control) [14]: 0.03 (inactive)
- inhibition [15]: 16% (inactive)
- differentiation response [16]: -4.57% (inactive)

Compound: CC(C)CCNC(=O)[C@H](CC(C)C)NC(=O)[C@H]1O[C@@H]1C(=O)O
- percent of DMSO control GFP [1]: 108% (inactive)
- GFP response vs DMSO [2]: 101% (inactive)
- percent response of DMSO control [3]: 112% (inactive)
- GFP response vs DMSO [4]: 93.3% (inactive)
- GFP response, % of DMSO [5]: 107% (inactive)
- double positive events [6]: 52.8%
- vesicle binding response [6]: 39.4% (active)
- inhibition [7]: -4.6% (inactive)
- superoxide response (% of plate) [8]: 96.2% (inactive)
- aptamer binding inhibition [9]: 3% (inactive)
- response [10]: -6.13% (inactive)
- inhibition [11]: -12.3% (inactive)
- response [12]: 1.19% (inactive)
- binding (% of control) [13]: 98.4% (inactive)
- efflux inhibition (fraction of control) [14]: 0.08 (inactive)
- inhibition [15]: 3% (inactive)
- differentiation response [16]: -1.71% (inactive)

Compound: COc1ccc(S(N)(=O)=O)cc1C(N)=O
- percent of DMSO control GFP [1]: 100% (inactive)
- GFP response vs DMSO [2]: 105% (inactive)
- percent response of DMSO control [3]: 97.8% (inactive)
- GFP response vs DMSO [4]: 101% (inactive)
- GFP response, % of DMSO [5]: 97% (inactive)
- double positive events [6]: 62%
- vesicle binding response [6]: 195% (inactive)
- inhibition [7]: -0.45% (inactive)
- superoxide response (% of plate) [8]: 106% (inactive)
- aptamer binding inhibition [9]: 0% (inactive)
- response [10]: 1.47% (inactive)
- inhibition [11]: 13.4% (inactive)
- response [12]: -1.59% (inactive)
- binding (% of control) [13]: 91.1% (inactive)
- efflux inhibition (fraction of control) [14]: 0.02 (inactive)
- inhibition [15]: 11% (inactive)
- differentiation response [16]: -4.64% (inactive)

Compound: CC/C(=C(\c1ccc(O)cc1)c1ccc(OCCN(C)C)cc1)c1ccccc1
- percent of DMSO control GFP [1]: 107% (inactive)
- GFP response vs DMSO [2]: 108% (inactive)
- percent response of DMSO control [3]: 109% (inactive)
- GFP response vs DMSO [4]: 99.1% (inactive)
- GFP response, % of DMSO [5]: 114% (inactive)
- double positive events [6]: 62.9%
- vesicle binding response [6]: 157% (inactive)
- inhibition [7]: 15% (inactive)
- superoxide response (% of plate) [8]: 97.5% (inactive)
- aptamer binding inhibition [9]: -6% (inactive)
- response [10]: 38.5% (inactive)
- inhibition [11]: 42.2% (inactive)
- response [12]: -1.39% (inactive)
- binding (% of control) [13]: 112% (inactive)
- efflux inhibition (fraction of control) [14]: 0.29 (inactive)
- inhibition [15]: 21% (inactive)
- differentiation response [16]: -3.11% (inactive)

Compound: CCSC(SCC)[C@H](O)[C@@H](O)[C@H](O)[C@H](O)CO
- percent of DMSO control GFP [1]: 95.5% (inactive)
- GFP response vs DMSO [2]: 113% (inactive)
- percent response of DMSO control [3]: 107% (inactive)
- GFP response vs DMSO [4]: 74.8% (inactive)
- GFP response, % of DMSO [5]: 93.8% (inactive)
- double positive events [6]: 58%
- vesicle binding response [6]: 218% (inactive)
- inhibition [7]: 6.46% (inactive)
- superoxide response (% of plate) [8]: 114% (inactive)
- aptamer binding inhibition [9]: 7% (inactive)
- response [10]: -7.81% (inactive)
- inhibition [11]: 4.05% (inactive)
- response [12]: -1.88% (inactive)
- binding (% of control) [13]: 104% (inactive)
- efflux inhibition (fraction of control) [14]: 0.3 (inactive)
- inhibition [15]: 6% (inactive)
- differentiation response [16]: -2.46% (inactive)

Compound: c1ccc(Nc2ccccn2)nc1
- percent of DMSO control GFP [1]: 98.6% (inactive)
- GFP response vs DMSO [2]: 105% (inactive)
- percent response of DMSO control [3]: 88.2% (inactive)
- GFP response vs DMSO [4]: 115% (inactive)
- GFP response, % of DMSO [5]: 100% (inactive)
- double positive events [6]: 59.3%
- vesicle binding response [6]: 190% (inactive)
- inhibition [7]: -3.16% (inactive)
- superoxide response (% of plate) [8]: 97.5% (inactive)
- aptamer binding inhibition [9]: 3% (inactive)
- response [10]: -8.84% (inactive)
- inhibition [11]: -0.14% (inactive)
- response [12]: -2.96% (inactive)
- binding (% of control) [13]: 103% (inactive)
- efflux inhibition (fraction of control) [14]: 0.26 (inactive)
- inhibition [15]: 4% (inactive)
- differentiation response [16]: 7.2% (inactive)

Compound: C/C=C/c1ccc(OCCCCN2CC(C)CC(C)C2)c(OC)c1 (stereo not given)
- percent of DMSO control GFP [1]: 102% (inactive)
- GFP response vs DMSO [2]: 107% (inactive)
- percent response of DMSO control [3]: 106% (inactive)
- GFP response vs DMSO [4]: 96.6% (inactive)
- GFP response, % of DMSO [5]: 97.2% (inactive)
- double positive events [6]: 58.6%
- vesicle binding response [6]: 52.4% (inactive)
- inhibition [7]: 8.88% (inactive)
- superoxide response (% of plate) [8]: 104% (inactive)
- aptamer binding inhibition [9]: -1% (inactive)
- response [10]: -1.02% (inactive)
- inhibition [11]: 39.6% (inactive)
- response [12]: -3.37% (inactive)
- binding (% of control) [13]: 99.7% (inactive)
- efflux inhibition (fraction of control) [14]: 0.02 (inactive)
- inhibition [15]: -10% (inactive)
- differentiation response [16]: -1.71% (inactive)

Compound: O=C(COc1ccc(F)cc1)OCCN1CCOCC1
- percent of DMSO control GFP [1]: 102% (inactive)
- GFP response vs DMSO [2]: 95.1% (inactive)
- percent response of DMSO control [3]: 112% (inactive)
- GFP response vs DMSO [4]: 93.3% (inactive)
- GFP response, % of DMSO [5]: 102% (inactive)
- double positive events [6]: 62.8%
- vesicle binding response [6]: 246% (inactive)
- inhibition [7]: -2.53% (inactive)
- superoxide response (% of plate) [8]: 89.6% (inactive)
- aptamer binding inhibition [9]: 0% (inactive)
- response [10]: -7.72% (inactive)
- inhibition [11]: -0.56% (inactive)
- response [12]: 21.8% (active)
- binding (% of control) [13]: 96.4% (inactive)
- efflux inhibition (fraction of control) [14]: -0.1 (inactive)
- inhibition [15]: -1% (inactive)
- differentiation response [16]: -6.6% (inactive)
